The results in this text go back to PubChem BioAssay AID652115 (Broad Institute, 2013).

The whole screen tested about 330,000 compounds, of which about 3,800 (1.2%) were called active. The full list was thinned out, with actives kept by preference. Values without a mark were called inactive. Rule as the data show it: active = inhibition above about 15%; inconclusive = no clear call, values can overlap the other calls; inactive = below that.

Sequence of NAD-dependent protein deacylase sirtuin-5, mitochondrial (Homo sapiens) (Q9NXA8 whole entry, looked up): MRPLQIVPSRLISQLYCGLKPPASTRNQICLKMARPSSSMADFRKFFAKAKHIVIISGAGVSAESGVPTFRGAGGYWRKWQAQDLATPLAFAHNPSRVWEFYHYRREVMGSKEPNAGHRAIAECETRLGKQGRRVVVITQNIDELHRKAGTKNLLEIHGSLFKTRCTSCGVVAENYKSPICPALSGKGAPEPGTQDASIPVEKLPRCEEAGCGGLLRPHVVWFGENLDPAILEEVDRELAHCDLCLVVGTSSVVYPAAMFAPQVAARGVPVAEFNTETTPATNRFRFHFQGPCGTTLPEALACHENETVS

The test concerns the target NAD-dependent protein deacylase sirtuin-5, mitochondrial (Homo sapiens) (UniProt Q9NXA8). Kind of test: blockers of sirtuin-5 deacylase activity – biochemical, fluorescence imaging, single point, set 5, primary screen (AID 652115). As to conditions: Purified SirT5, succinyl-peptide AMC, trypsin-coupled fluorescence; at 15 µM; hits give high values.
On to `S=C(NCCc1ccccc1)N1Cc2cc(N3CCOCC3)ccc2-n2nncc2C1`, for which the inhibition was 0.564%.

As to `O=C1NCN(c2ccccc2)C12CCN(C(c1cccs1)c1nnnn1C1CCCCC1)CC2` (stereo not given), the inhibition was 3.05%. The value for `COc1ccc(N2C(=O)/C(=C/c3ccco3)C(=O)NC2=S)cc1` was 44.4% (active); that for `O=C(COC(=O)Cc1ccccc1)Nc1ccc(F)cc1` was -1.48%; that for `COC(=O)C1=C(c2ccc(OCc3ccccc3)cc2)C[C@@H]2CC[C@H]1N2C(=O)NCc1cccc(F)c1` was -8.66%. In the case of `COc1ccc(CN2C(=O)NC(=O)/C(=C\c3ccc(OC)c(OC)c3OC)C2=O)cc1` it was -0.842%; in that of `COC(=O)[C@H]1[C@H](CO)[C@H]2Cn3c(cccc3=O)[C@H]2N1CC1CC1`, 0.308%. In the case of `CC(=O)Nc1ccc(C(=O)C(Cc2ccccc2)N(C)C)cc1` (stereo not given) it was 18.6% (active). Turning to `COc1cccc(N2C(=O)NC(=O)/C(=C\c3cn(C)c4ccccc34)C2=O)c1`, the inhibition is -7.3%. In the case of `CC(Cc1ccccc1)NC=O` (stereo not given) it was -0.859%.

As a reminder, the inhibition is the relative decrease from the control value, in per cent.
